Results: PubChem BioAssay (NCI)
The panel holds about 79,000 compounds, 15% with a hit somewhere; the sample as a whole holds those more often. The source made the active and inactive calls. Cut-off read from the data, not from the text of the source: active = growth inhibition above about 70%; inactive = the rest.

Key:
[1] = NCI Yeast Anticancer Drug Screen. Data for the rad50 strain (AID 155);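 note: 0% = growth of vehicle-only cultures of the same strain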; conditions: S. cerevisiae rad50 strain growth inhibition; at 50.0 µM; stronger effect = higher value
Outline: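 Inhibition values express reduced yeast growth in compound-treated cultures relative to vehicle-treated controls.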

[2] = NCI Yeast Anticancer Drug Screen. Data for the mec2-1 strain (AID 157); conditions: S. cerevisiae mec2-1 strain, at 50.0 µM, stronger effect = higher value
Outline: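 Readout is yeast growth inhibition, normalised to vehicle-treated controls, in the mec2-1 strain exposed to compound.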

[3] = NCI Yeast Anticancer Drug Screen. Data for the sgs1 mgt1 strain (AID 161);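 note: 0% = growth of cultures given vehicle only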; conditions: S. cerevisiae sgs1 mgt1 strain, at 50.0 µM, stronger effect = higher value
Outline: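 This yeast growth screen uses a strain with defined DNA-repair lesions; compound-treated growth is compared with vehicle-treated growth.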

[4] = NCI Yeast Anticancer Drug Screen. Data for the cln2 rad14 strain (AID 165);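 note: 0% = growth equal to vehicle treated cultures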; conditions: S. cerevisiae cln2 rad14 strain, at 50.0 µM, stronger effect = higher value
Outline: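 Relative to vehicle controls, growth inhibition of compound-treated cln2 rad14 yeast was recorded.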

[5] = NCI Yeast Anticancer Drug Screen. Data for the bub3 strain (AID 167); conditions: S. cerevisiae bub3 mutant strain, at 50.0 µM, stronger effect = higher value
Outline: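 Steps: expose the mutant yeast strain to compound; grow alongside vehicle-treated cultures; measure growth; express inhibition against the vehicle cultures.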

[6] = NCI Yeast Anticancer Drug Screen. Data for the mlh1 rad18 strain (AID 175); conditions: S. cerevisiae mlh1 rad18 strain growth inhibition; at 50.0 µM; stronger effect = higher value
Outline: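 Test agents were incubated with a yeast strain of defined genotype (DNA damage repair defect). Inhibition of growth was derived by comparison with vehicle-exposed cultures.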

Measured: growth inhibition

O=C(NCCN1CCCC1)Nc1ccccc1
inactive: [1] -3.2% | [2] -20.2% | [3] -17.2% | [4] -47.7% | [5] 2.3% | [6] 8.45%

Cc1cc(=O)[nH]c(NN2C(Cl)C(=O)C2c2c(O)ccc3ccccc23)n1 (stereo not drawn)
inactive: [1] -8.2% | [2] -10.6% | [3] -0.75% | [4] 13.3% | [5] 0.7% | [6] -32.8%

Nc1ccn([C@@H]2C=C(CO)[C@@H](O)[C@H]2O)c(=O)n1
inactive: [1] -16.1% | [2] -20.6% | [3] -22.5% | [4] -13.3% | [5] -10.4% | [6] -21.9%

CCOC(=O)C(/C(=N/NC(=O)OC)C(=O)Nc1ccc(C(C)=O)cc1)c1cnc2ccccc2n1 (stereo not drawn)
inactive: [1] 0.9% | [2] -40.9% | [3] -26.6% | [4] 26.1% | [5] -1.5% | [6] 0.25%

CCN(CC)C(=O)NCCCCCCNC(=O)N(CC)CC
inactive: [1] -20.2% | [2] -36.8% | [3] -27.8% | [4] -20% | [5] -29.2% | [6] -23.6%

CC(=O)Nc1ccc(S(=O)(=O)NC2(C)C(=O)N(C)C(=O)N(C)C2=O)cc1
inactive: [1] 32.2% | [2] 15.2% | [3] 14.2% | [4] 17.5% | [5] 3.15% | [6] 27.7%

Cc1ccc(-n2nnc(-c3ccc(Cl)c(Cl)c3)n2)cc1
inactive: [1] -30.9% | [2] -40.8% | [3] -4.45% | [4] -12.1% | [5] -18.6% | [6] -31.5%

CCOC(=O)N1N(C(=O)c2ccccc2)C(=O)CC1(C)C
inactive: [1] -3.15% | [2] 8.2% | [3] 1.5% | [4] -16.1% | [5] -6.8% | [6] -24.2%

CCN(CC)CCN1c2ccccc2Sc2ccc3ccccc3c21
inactive: [1] 37.5% | [2] 0.8% | [3] 2.7% | [4] 3.4% | [5] 38.5% | [6] 58.5%

O=C(CC(O)(C(F)(F)Cl)C(F)(F)Cl)c1cccc([N+](=O)[O-])c1
active: [1] 77.5% | [3] 81.5% | [4] 72.5% | [6] 95.8%
inactive: [2] 62% | [5] 61%

Cc1ccccc1S(=O)(=O)N1C(=O)c2ccccc2S1(=O)=O
inactive: [1] 12.8% | [2] -13.8% | [3] 5.35% | [4] 10.2% | [5] 5.15% | [6] -13.8%

CCCCC(C(=O)O)C(C)CC (stereo not drawn)
inactive: [1] 35% | [2] 12.2% | [3] 18.8% | [4] 22.3% | [5] 36.5% | [6] 29.6%

CCNC(=O)Oc1cccc(NC(=O)CC)c1
inactive: [1] 3.2% | [2] -4.2% | [3] -0.25% | [4] -14.2% | [5] 3.65% | [6] 3.7%

CCCNC(C)C(C)O (stereo not drawn)
inactive: [1] -5.9% | [2] -16.4% | [3] -24.1% | [4] -16.3% | [5] -4.75% | [6] -10.9%

O=C(O)C(CO)c1ccccc1 (stereo not drawn)
inactive: [1] 0.15% | [2] -1.3% | [3] -4.55% | [4] -4.65% | [5] 10.6% | [6] -2.75%

O=C(O)C1C2CCC(O2)C1C(=O)NCc1cccnc1 (stereo not drawn)
inactive: [1] 23.1% | [2] -3.8% | [3] -11.7% | [4] -9.9% | [5] -11% | [6] 2.85%

COC(=O)n1sc(SC)nc1=N
inactive: [1] 3.75% | [2] -3.95% | [3] -8.9% | [4] -14.3% | [5] -17.1% | [6] 3.55%

CC(=O)OCC1OC(n2c(-c3ccccc3)c(N=Nc3ccccc3)c(C)c(C#N)c2=S)C(OC(C)=O)C(OC(C)=O)C1OC(C)=O (stereo not drawn)
inactive: [1] -14% | [2] -17.4% | [3] -20.2% | [4] 11.5% | [5] 2.55% | [6] 9.75%

Nc1nc(N)c2c(n1)CCC(CNc1ccc(C(=O)NC(CCC(=O)O)C(=O)O)cc1)C2 (stereo not drawn)
inactive: [1] 23.6% | [2] 30.6% | [3] 38.3% | [4] 40.2% | [5] -3.8% | [6] 29.7%

O=C(CCCC(=O)Nc1ccccc1)Nc1ccccc1
inactive: [1] -9.35% | [2] -6.9% | [3] -1.55% | [4] -35.2% | [5] -14.1% | [6] -15.7%

CCOC(=O)c1c(-c2ccccc2)c(-c2ccccc2)cn1C
inactive: [1] 18.3% | [2] -7.45% | [3] 5.2% | [4] 25.9% | [5] 6.45% | [6] 24.3%

COc1cccc(/C=C(\NC(C)=O)c2nc3ccc(Cl)cc3[nH]2)c1
inactive: [1] 1.8% | [2] -1.35% | [3] 8.75% | [4] 2.15% | [5] -3.85% | [6] 8.1%

CCCC(O)c1ccccc1 (stereo not drawn)
inactive: [1] 31.2% | [2] 35.8% | [3] -9.65% | [4] 5.3% | [5] 3.7% | [6] 18.9%

O=C1c2cc([N+](=O)[O-])ccc2-c2c(S)cccc21
inactive: [1] 2.25% | [2] 5.25% | [3] -10.2% | [4] -4.7% | [5] 25.8% | [6] -16.3%

OC1COC(c2ccccc2)OC1C(O)C1OC(c2ccccc2)OCC1O (stereo not drawn)
inactive: [1] 5.3% | [2] -3.8% | [3] 12.2% | [4] -38.9% | [5] -8.2% | [6] 10.7%

O=C1OC(c2cccc3ccc(Br)cc23)c2ccccc21 (stereo not drawn)
inactive: [1] 21.1% | [2] 0.5% | [3] 6.2% | [4] 19.5% | [5] 16.1% | [6] 3.45%

CC1CCC(C(C)C)N(C)CC1 (stereo not drawn)
inactive: [1] -17.2% | [2] -22.6% | [3] -6% | [4] 3.75% | [5] -8.15% | [6] -2.2%

O=C(NC1CC1)c1ccccc1
inactive: [1] 5.8% | [2] 1.6% | [3] 4.7% | [4] -5.9% | [5] 1.85% | [6] -15.7%

CCN(CC)CCOC(=O)c1ccc(N=Nc2ccc(O)cc2)cc1
inactive: [1] 7.25% | [2] -0.8% | [3] -17.9% | [4] -6.25% | [5] 1% | [6] -5.7%

CCC(=O)/C=C/c1ccccc1
inactive: [1] -1.55% | [2] -14.2% | [3] -22.1% | [4] -23.9% | [5] -34.5% | [6] -47.6%

C/C(=C/OS(=O)(=O)C(F)(F)F)c1ccccc1
inactive: [1] -22.3% | [2] -0.2% | [3] -3.2% | [4] -8.55% | [5] -1.5% | [6] 4.25%

O=c1[nH]cc(S)c(=O)[nH]1
inactive: [1] 15.8% | [2] -28.4% | [3] -15.4% | [4] -9.35% | [5] -9.7% | [6] -0.35%

CCOC(=O)/C(C(C)=O)=C1\C(=O)c2ccccc2-c2ccccc21
inactive: [1] 21.6% | [2] 3.5% | [3] 2.8% | [4] -19.2% | [5] 12.9% | [6] 12.5%

c1ccc2c3c(cc(CCc4cc5c(c6ccccc46)CCCC5)c2c1)CCCC3
inactive: [1] -9.8% | [2] -18.3% | [3] -5.65% | [4] -16% | [5] -8.9% | [6] -4.2%

CC(=O)/C(=C\I)c1ccccc1
active: [1] 87.8% | [2] 91.8% | [3] 85.4% | [4] 89.9% | [5] 89.5% | [6] 85.5%

CNc1ncnc2n[nH]nc12
inactive: [1] -10.7% | [2] -0.35% | [3] -12.1% | [4] -23% | [5] -11.6% | [6] 3.45%

CCOc1ccc(NC(=O)C2=C(C)NC(C)=C(C(=O)Nc3ccc(OCC)cc3)C2c2ccc(O)c(OC)c2)cc1
inactive: [1] -17.4% | [2] 3% | [3] -14.8% | [4] -16.4% | [5] 16% | [6] -8.1%

Clc1c2ncccc2cc2n[nH]nc12
inactive: [1] 14.9% | [2] 21.2% | [3] 24% | [4] 6.55% | [5] 5.8% | [6] 17.1%
